# From PubChem BioAssay (Tox21)
# “And” between values parts separate entries of the source, which are not always exact repeats. Identical values can stand only once. Records with an inconclusive call do not appear. Entries that show only a call come without a potency. A structure can be active in one record and inactive in another. The source made the active and inactive calls. The call rests on the fitted dose curve; in most records, active means well fitted curve in the direction sought with a large enough effect in the repeat runs; inconclusive means weak or mixed curves; inactive means no such curve, though single readings can be large; an effect the other way counts as inactive or inconclusive.
# What was measured:
# [1] = Human pregnane X receptor (PXR) small molecule agonists, qHTS cell viability counter screen (AID 1346977); further: nearly all actives have a fitted effect of over 50% in size; further: potency means the concentration at half of the fitted maximal effect
# Outline: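 After a 5hr pre-incubation, PXR-Luc HepG2 cells received compounds plus positive control in DMSO and were kept 24hr at 37C. Cell viability was quantified by fluorescence from CellTiter-Fluor added for the final hour.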
# [2] = Caspase-3/7 induction in HepG2 cells by small molecules, qHTS assay (AID 1346978); further: nearly all actives have a fitted effect of over 15% in size; further: potency means the concentration at half of the fitted maximal effect
# Outline: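 Caspase-3/7 induction was measured by Caspase-Glo 3/7 luminescence (30 min, room temperature) after a 17 hr compound exposure of wild-type HepG2 cells seeded at 2,000 per well and pre-incubated 5 hr.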
# [3] = Caspase-3/7 induction in CHO-K1 cells by small molecules, qHTS cell viability counter screen (AID 1346979); further: nearly all actives have a fitted effect of over 35% in size; further: potency means the concentration at half of the fitted maximal effect
# Outline: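 Multiplexed with Caspase-Glo 3/7 in CHO-K1 cells, this counter screen added CellTiter-Fluor after 16hr of compound exposure and recorded fluorescence 1hr later.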
# [4] = molecular target: Nuclear receptor subfamily 1 group I member 2 (Rattus norvegicus) (UniProt Q9R1A7); assay: Rat pregnane X receptor (rPXR) activation by small molecules, qHTS assay (AID 1346983); conditions: rPXR luciferase reporter cells, One-Glo luminescence, 24 h; max activation: stronger effect = higher value; further: nearly all actives have a fitted effect of over 20% in size; further: potency means the concentration at half of the fitted maximal effect
# Nuclear receptor subfamily 1 group I member 2 (Rattus norvegicus), sequence (Q9R1A7 whole entry, looked up): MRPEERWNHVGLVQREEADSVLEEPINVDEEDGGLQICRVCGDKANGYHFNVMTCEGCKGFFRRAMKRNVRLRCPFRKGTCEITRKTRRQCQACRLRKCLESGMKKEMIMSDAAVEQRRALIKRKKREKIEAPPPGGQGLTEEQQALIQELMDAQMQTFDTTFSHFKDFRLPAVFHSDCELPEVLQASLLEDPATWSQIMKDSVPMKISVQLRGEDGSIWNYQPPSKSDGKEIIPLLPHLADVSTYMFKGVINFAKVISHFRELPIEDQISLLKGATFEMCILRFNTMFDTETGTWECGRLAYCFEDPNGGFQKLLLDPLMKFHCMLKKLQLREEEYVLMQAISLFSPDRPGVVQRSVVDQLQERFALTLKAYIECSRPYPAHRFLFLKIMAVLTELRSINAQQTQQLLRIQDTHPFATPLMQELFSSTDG
# Outline: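 Luminescent readout (One-Glo luciferase, 30 min room temperature) followed 24 hr compound treatment at 37 C of rPXR cells plated 2,000 per well and preincubated 5hr; qHTS format with compounds delivered in DMSO.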
# [5] = molecular target: Cytochrome P450 2D6 (Homo sapiens) (UniProt P10635); assay: Cytochrome P450 Family 2 Subfamily D Member 6 (CYP2D6) small molecule antagonists: luciferase reporter qHTS assay (AID 1671196); further: nearly all actives have a fitted effect of over 50% in size; further: potency means the concentration at half of the fitted maximal effect
# Cytochrome P450 2D6 (Homo sapiens), sequence (P10635 whole entry, looked up): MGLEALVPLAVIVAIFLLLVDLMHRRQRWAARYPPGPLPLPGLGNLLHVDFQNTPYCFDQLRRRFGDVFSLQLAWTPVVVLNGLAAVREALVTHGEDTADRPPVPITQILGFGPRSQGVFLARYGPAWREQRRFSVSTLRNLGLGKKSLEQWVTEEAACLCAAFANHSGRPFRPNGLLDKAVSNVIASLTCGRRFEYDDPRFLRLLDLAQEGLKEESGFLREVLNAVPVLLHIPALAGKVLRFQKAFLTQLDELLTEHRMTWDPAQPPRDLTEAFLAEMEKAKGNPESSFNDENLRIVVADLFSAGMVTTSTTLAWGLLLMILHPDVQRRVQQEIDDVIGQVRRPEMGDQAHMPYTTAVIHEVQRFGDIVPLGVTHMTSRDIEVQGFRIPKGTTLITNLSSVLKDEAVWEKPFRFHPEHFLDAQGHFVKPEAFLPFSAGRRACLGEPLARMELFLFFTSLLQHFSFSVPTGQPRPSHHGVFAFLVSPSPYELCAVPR
# Outline: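 Room-temperature luminescent CYP2D6 activity assay: compound preincubated 10 min with enzyme–substrate mix, NADPH-initiated reaction 1 h, detection reagent 20 min before reading.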
# [6] = Caspase-3/7 induction in CHO-K1 cells by small molecules, qHTS assay (AID 1346980); further: nearly all actives have a fitted effect of over 15% in size
# Outline: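 Luminescent Caspase-Glo 3/7 read (30min, room temperature) quantified apoptosis induction. Cells were wild-type CHO-K1, treated with compound for 17hr at 37 C and 5% CO2.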
# [7] = molecular target: Nuclear receptor subfamily 1 group I member 2 (Homo sapiens) (UniProt O75469); assay: Human pregnane X receptor (PXR) small molecule agonists, qHTS assay (AID 1346982); further: nearly all actives have a fitted effect of over 35% in size; further: potency means the concentration at half of the fitted maximal effect
# Nuclear receptor subfamily 1 group I member 2 (Homo sapiens), sequence (O75469 whole entry, looked up): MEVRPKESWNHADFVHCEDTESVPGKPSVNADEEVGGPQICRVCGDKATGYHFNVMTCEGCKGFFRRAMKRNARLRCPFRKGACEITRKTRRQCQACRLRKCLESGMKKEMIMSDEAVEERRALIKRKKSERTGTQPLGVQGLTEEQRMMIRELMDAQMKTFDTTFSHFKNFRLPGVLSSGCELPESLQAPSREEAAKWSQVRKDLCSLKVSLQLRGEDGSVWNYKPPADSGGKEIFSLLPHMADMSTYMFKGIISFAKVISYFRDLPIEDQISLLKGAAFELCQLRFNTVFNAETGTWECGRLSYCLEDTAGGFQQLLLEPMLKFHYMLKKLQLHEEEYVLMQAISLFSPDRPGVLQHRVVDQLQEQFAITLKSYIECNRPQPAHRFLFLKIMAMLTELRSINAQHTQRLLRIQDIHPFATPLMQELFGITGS
# Outline: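 Tox21 qHTS; PXR-Luc HepG2; compounds pinned from DMSO; 24 hr, 37 C; ONE-Glo luciferase detection, 30 min room temperature.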
# [8] = Caspase-3/7 induction in HepG2 cells by small molecules, qHTS cell viability counter screen (AID 1346981); further: nearly all actives have a fitted effect of over 30% in size; further: potency means the concentration at half of the fitted maximal effect
# Outline: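 After a 5-hr attachment period at 37 C and 5% CO2, wild-type HepG2 cells received compounds in DMSO. Sixteen hours later CellTiter-Fluor was dispensed and the fluorescent signal quantified after a further hour.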
# [9] = molecular target: Nuclear receptor subfamily 1 group I member 2 (Homo sapiens) (UniProt O75469); assay: CYP3A4 induction through human pregnane X receptor (PXR) by small molecules, qHTS assay (AID 1346984); further: nearly all actives have a fitted effect of over 40% in size
# Outline: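 Cells (DPX-2; HepG2 with PXR element plus CYP3A4-promoter luciferase) settled 5hr, then were treated 24hr at 37C. A 3hr, 3uM-final Luciferin-IPA step preceded luminescence measurement with One-Glo.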
# [10] = molecular target: Nuclear receptor subfamily 1 group I member 2 (Homo sapiens) (UniProt O75469); assay: Human pregnane X receptor (PXR) activation by small molecules, qHTS assay (AID 1346985); further: nearly all actives have a fitted effect of over 40% in size
# Outline: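 DPX-2 cells (HepG2 co-transfected with a PXR response element and a CYP3A4-promoter luciferase construct) were seeded at 2,000 per well, rested 5 hr at 37C, then exposed to DMSO-dissolved compounds for 24 hr. Activation was read as luciferase luminescence.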
Compound,Potency [1],Potency [2],Potency [3],max activation [4],Potency [5],Potency [6],Potency [7],Potency [8],Potency [9],Potency [10],Potency [4]
Cc1ncc[nH]1,inactive,inactive,inactive,1.32% (inactive),inactive,–,–,–,–,–,–
CC(=O)CC/C=C(\C)CCC=C(C)C,inactive,inactive,inactive,–,inactive,inactive,inactive and 54.5 µM (active),–,–,–,–
O=P(O)(O)O,inactive,inactive,inactive,-4.8% (inactive),–,–,–,inactive,–,–,–
CNCCCC12CCC(c3ccccc31)c1ccccc12,27.3 µM (active),27.3 µM (active),61.1 µM (active) and inactive,–,–,–,–,61.1 µM (active),–,–,–
CC(C)=CCC/C(C)=C\CO,inactive,inactive,–,–,–,inactive,–,–,–,–,–
Nc1ccc(S(=O)(=O)Nc2cnc3ccccc3n2)cc1,inactive,inactive,inactive,6.27% (inactive),inactive,–,inactive,–,inactive,inactive,–
C#C[C@]1(O)CC[C@H]2[C@@H]3CCC4=Cc5oncc5C[C@]4(C)[C@H]3CC[C@@]21C,inactive,inactive,43.3 µM (active) and 26.6 µM (active),–,–,–,30.6 µM (active) and 29.8 µM (active),inactive,inactive,inactive,7.94 µM (active)
CN(C)CCN(Cc1cccs1)c1ccccn1,inactive,inactive,–,-1.17% (inactive),–,inactive,20 µM (active) and inactive,inactive,inactive,inactive,–
Nc1ncnc2nc[nH]c12,inactive,inactive,–,0.861% (inactive),inactive,inactive,27.3 µM (active) and inactive,inactive,inactive,inactive,–
Cc1ccc(C)c(O)c1C,inactive,inactive,–,–,inactive,–,inactive,–,–,–,–
S=C(NC1CCCCC1)NC1CCCCC1,inactive,inactive,–,–,31.1 µM (active) and 22.4 µM (active),–,26.8 µM (active) and 19.3 µM (active),inactive,–,–,–
C=C(C)C1CC=C(C)CC1 (stereo not given),inactive,inactive,–,-4.17% (inactive),inactive,–,inactive,–,inactive,inactive,–
Nc1ccc(Nc2ccccc2)cc1,30.3 µM (active) and 39.8 µM (active) and 30.6 µM (active),inactive,–,–,35.2 µM (active) and 35.6 µM (active),–,24.1 µM (active) and 19.3 µM (active) and 34.4 µM (active),42.8 µM (active) and 34.4 µM (active) and 48.6 µM (active),–,–,–
CC(C)CC(C)(O)C#CC(C)(O)CC(C)C (stereo not given),31.6 µM (active) and inactive,inactive,–,–,–,–,–,inactive,–,–,–
